Data as given in the supplement of paper PMC10981050.
Values joined by “and” are separate entries in the source; they are usually repeats but may differ in a detail not shown here. Equal entries are not always repeated. Structures can show the parent of a compound that is named as a salt.

How the values were obtained:
Assay in all cases: cell viability relative to vehicle control; higher = less cytotoxic
Conditions in all cases: 10 µM
[1] = system: K562
Method in brief: (§1)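 Screening covered the Selleck bioactive, kinase and epigenetic probe libraries, less identity-inconsistent compounds, on CRISPR-edited mutant clones and isogenic wild-type clones of four leukaemia lines. Cells, at 2000 per well in 50 µL medium, received a single 10 µM acoustically dispensed dose. After 48 h the supernatant was removed and CellTiter-Glo luminescence was read. Viability was analysed in Genedata Screener as percent of the on-plate vehicle control.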

[2] = system: MARIMO
Method in brief: as §1

[3] = system: MOLM14
Method in brief: as §1

[4] = system: OCI-AML2
Method in brief: as §1

| SMILES | cell viability ([1]; SRSF2 genotype: SRSF2 P95H/wt) | cell viability ([1]; SRSF2 genotype: SRSF2 wt/wt) [%] | cell viability ([2]; SRSF2 genotype: SRSF2 P95H/wt) [%] | cell viability ([2]; SRSF2 genotype: SRSF2 wt/wt) [%] | cell viability ([3]; SRSF2 genotype: SRSF2 P95H/wt) [%] | cell viability ([3]; SRSF2 genotype: SRSF2 wt/wt) [%] | cell viability ([4]; SRSF2 genotype: P95H/wt) [%] | cell viability ([4]; SRSF2 genotype: wt/wt) [%] |
| --- | --- | --- | --- | --- | --- | --- | --- | --- |
| COc1cc(-c2cn(C)c(=O)c3cnccc23)cc(OC)c1CN(C)C | 104% and 95.7% | 105 | 99.4 | 87.2 | 103 | 95.9 | 98.6 | 113 |
| C=CC(=O)N1C[C@H](Nc2ncnc3[nH]ccc23)CC[C@@H]1C | 96.3% and 105% | 102 | 94.5 | 97.7 | 81.1 | 93.8 | 86.8 | 91.6 |
| C=C1CCC[C@]2(C)C[C@@H]3OC(=O)C(C)=C3C[C@@H]12 [Atractylenolide II] | 107% and 105% | 99.7 | 96.8 | 102 | 101 | 106 | 103 | 106 |
| Nc1ccccc1NC(=O)c1ccc(CNc2nccc(-c3cccnc3)n2)cc1 [Mocetinostat (MGCD0103)] | 4.12% and 14.8% | 10.5 | 7.4 | 9.28 | 0.6 | 0.42 | 0.44 | 3.29 |
| CCN(C(=O)c1c(O)c2c(Cl)cccc2n(C)c1=O)c1ccccc1 | 98.8% and 96.5% | 96.4 | 92.4 | 99.1 | 84.1 | 93.4 | 87.9 | 99.8 |
| C/C=C(/C)C(=O)OC(=O)/C(C)=C\C [Angelic anhydride] | 98.7% and 106% | 113 | 101 | 101 | 103 | 107 | 102 | 100 |
| COc1cc(/C=C/C(=O)CC(=O)/C=C/c2ccc(O)c(OC)c2)ccc1O [Curcumin] | 90.9% and 87% | 91.9 | 87.3 | 75.7 | 47.8 | 59.1 | 60.6 | 69.3 |
| CCCCCCCCCCCCCCCC(=O)O[C@@H]1[C@@H](O)[C@@H](O)[C@@H]([C@H](NC(=O)[C@@H]2C[C@@H](CCC)CN2C)[C@H](C)Cl)O[C@@H]1SC [Clindamycin palmitate HCl] | 90.7% and 98.9% | 94.8 | 103 | 108 | 101 | 105 | 93.6 | 101 |
| CO/N=C(\C(=O)N[C@@H]1C(=O)N2C(C(=O)O)=C(Cn3ccc(=N)n3CCO)CS[C@H]12)c1csc(N)n1 [Cefoselis sulfate] | 95.5% and 104% | 94 | 92.6 | 98 | 100 | 101 | 103 | 96.8 |
| C[C@H](CCC(=O)NCCS(=O)(=O)O)[C@H]1CC[C@H]2[C@@H]3[C@@H](O)C[C@@H]4C[C@H](O)CC[C@]4(C)[C@H]3CC[C@]12C [Tauroursodeoxycholic Acid] | 102% | 99 | 99.4 | 108 | 107 | 103 | 95.8 | 114 |
| COc1ccc(C(=O)Nc2sc3c(c2C(N)=O)CCCC3)cc1OC | 95.4% and 96.5% | 91.5 | 93.8 | 91.9 | 79.8 | 93 | 85.2 | 81.4 |
| COc1cc(N2CCC(N)CC2)ccc1Nc1ncc(Cl)c(-c2c[nH]c3ccccc23)n1 | 14.5% and 15.7% | 7.15 | 37.8 | 33.6 | 1.81 | 5.73 | 6 | 16.7 |
| NCc1c[nH]c(=S)n1[C@@H]1CCc2c(F)cc(F)cc2C1 [(R)-Nepicastat HCl] | 101% and 97% | 102 | 94.9 | 110 | 97.2 | 101 | 104 | 103 |
| CCOC(=O)CC(=O)N1CCSC1COc1ccccc1OC (stereo unspecified) [Moguisteine] | 99.2% and 102% | 97.3 | 98.3 | 108 | 100 | 105 | 105 | 92 |
| CN(C)c1ccc(-c2nc3ncc(Cl)c(N4CCN(CC(=O)Nc5nccs5)CC4)c3[nH]2)cc1 | 95.8% and 101% | 95.2 | 96.9 | 109 | 78.9 | 87.5 | 92.4 | 95.1 |
| N#CC(=C(O)c1ccc(Cl)cc1Cl)c1nc2ccccc2c(=O)[nH]1 [HPI-4 (Ciliobrevin A)] | 91.5% and 92.8% | 93.6 | 98.9 | 97 | 92.1 | 87.2 | 106 | 99.5 |
| CCCS(=O)(=O)Nc1ccc(F)c(C(=O)c2c[nH]c3ncc(Cl)cc23)c1F | 87.6% and 92.7% | 94.9 | 72.2 | 88.4 | 81.4 | 88.1 | 99.2 | 105 |
| NCc1ccc(S(N)(=O)=O)cc1 [Mafenide Acetate] | 102% and 98.3% | 94.8 | 95.8 | 106 | 91.9 | 101 | 102 | 110 |
| COc1ccc(-c2coc3cc(O[C@@H]4O[C@H](CO)[C@@H](O)[C@H](O)[C@H]4O)ccc3c2=O)cc1O [Calycosin-7-O-beta-D-glucoside] | 95% and 99% | 98.5 | 93 | 105 | 112 | 110 | 97.1 | 106 |

| SMILES | cell viability ([1]; SRSF2 genotype: SRSF2 P95H/wt) | cell viability ([1]; SRSF2 genotype: SRSF2 wt/wt) [%] | cell viability ([2]; SRSF2 genotype: SRSF2 P95H/wt) [%] | cell viability ([2]; SRSF2 genotype: SRSF2 wt/wt) [%] | cell viability ([3]; SRSF2 genotype: SRSF2 P95H/wt) [%] | cell viability ([3]; SRSF2 genotype: SRSF2 wt/wt) [%] | cell viability ([4]; SRSF2 genotype: P95H/wt) [%] | cell viability ([4]; SRSF2 genotype: wt/wt) [%] |
| --- | --- | --- | --- | --- | --- | --- | --- | --- |
| S=c1nc[nH]c2nc[nH]c12 [6-Mercaptopurine (6-MP) Monohydrate] | 70.9% and 60.5% | 39.7 | 104 | 96.8 | 87.4 | 71.8 | 103 | 94.1 |
| CC(C)N1CCN(Cc2cnc(-c3cc(-c4cccc5[nH]ccc45)cc4[nH]ncc34)o2)CC1 | 39.8% and 29.8% | 36.8 | 53.7 | 52.9 | 68.2 | 61.6 | 30.8 | 39.8 |
| CC(ONC(=O)c1cc(C(F)(F)F)cc(C(F)(F)F)c1)C(=O)Nc1ccc(Cl)cc1 (stereo unspecified) | 78.9% and 81% | 78.8 | 95.5 | 102 | 88.7 | 93.2 | 82 | 90.7 |
| CN(C)CCCNC(=O)c1ccc(-c2cc(O)c3ncccc3c2)cc1 | 55% and 32.1% | 47.3 | 52.3 | 53 | 40.7 | 24.9 | 33 | 33.2 |
| CN(C[C@@H]1COCCO1)S(=O)(=O)Nc1ccc2ccc3ncc(-c4cnn(C)c4)cc3c(=O)c2c1 | 77.6% and 96.8% | 82.6 | 74.1 | 72.6 | 20.4 | 16.7 | 41.6 | 47.3 |
| CCCOc1ccc2c(c1)CC[C@@H]1[C@@H]2CC[C@]2(C)[C@@H](OC)CC[C@@H]12 [Promestriene] | 86.2% and 89.4% | 94.1 | 76.6 | 89.8 | 83.1 | 97.2 | 59.6 | 66.2 |
| C=C1/C(=C\C=C2/CCC[C@]3(C)[C@@H]([C@H](C)/C=C/[C@@H](O)C4CC4)CC[C@@H]23)C[C@@H](O)C[C@@H]1O [Calcipotriene] | 75.3% and 84.2% | 79.8 | 65 | 65.3 | 66.8 | 63.6 | 79.2 | 96.1 |
| O=C(O)P(=O)(O)O [Foscarnet Sodium] | 106% and 108% | 107 | 101 | 108 | 101 | 109 | 112 | 95.6 |
| O=C(Nc1cccnc1)c1cc(-c2ccnc(F)c2)ccc1OCc1ccccc1 | 97.4% and 102% | 94.6 | 97.5 | 102 | 104 | 98.7 | 95.8 | 95.6 |
| CN(C)CC(c1ccc(O)cc1)C1(O)CCCCC1 (stereo unspecified) [Desvenlafaxine] | 96.7% and 97.5% | 101 | 102 | 102 | 98.1 | 100 | 100 | 99.3 |
| C=CC(=O)Nc1cc(N2CCN(CC)CC2)ccc1Nc1cc(N(C)C(=O)Nc2c(Cl)c(OC)cc(OC)c2Cl)ncn1 | 26.8% and 16.8% | 28.7 | 37.6 | 31.7 | 0.69 | 0.44 | 1.37 | 1.1 |
| Cc1cnc(Nc2ccc(N3CCN(C)CC3)cc2)nc1Nc1cccc(S(=O)(=O)NC(C)(C)C)c1 | 0.99% and 2.2% | 2.6 | 17.1 | 16.1 | 0.12 | 0.18 | 0.19 | 2.96 |
| CC(=O)[C@H]1CC[C@H]2[C@@H]3CCC4=CC(=O)CC[C@]4(C)[C@H]3CC[C@]12C [Progesterone (Prometrium)] | 78% and 87.7% | 81.7 | 60.7 | 38.8 | 75 | 78.8 | 54.5 | 59.9 |
| O=S(=O)(O)CCS [Mesna (Uromitexan, Mesnex)] | 107% and 96% | 103 | 94.2 | 110 | 104 | 100 | 92 | 104 |
| CC(=O)OCC=Cc1ccccc1 [Cinnamyl acetate] | 98.4% and 95.9% | 104 | 99.4 | 95.9 | 101 | 102 | 101 | 111 |
| CCN(CC)CCOC(=O)c1ccc(N)cc1 [Procaine] | 100% and 99% | 102 | 99.6 | 108 | 107 | 105 | 104 | 101 |
| CC(CCC(=O)NCCS(=O)(=O)O)C1CCC2C3C(O)CC4CC(O)CCC4(C)C3CCC12C (stereo unspecified) [Sodium Tauroursodeoxycholate (TUDC)] | 91.6% and 88.5% | 89.8 | 94 | 103 | 91.7 | 91.2 | 90.3 | 89.4 |
| CCCCc1nc2cc(/C=C/C(=O)NO)ccc2n1CCN(CC)CC [SB939 (Pracinostat)] | 1.57% and 13.7% | 4.32 | 9.81 | 13.9 | 1.19 | 0.63 | 4.26 | 6.25 |
